Experiment [1] can be described thus: compounds binding Alexa647 anti-His antibody – biochemical, small-molecule microarray, 635 nm fluorescence, artefact control for SMM control protein annotation, primary screen (AID 1128).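 Note: score merges feature fluorescence with signal-to-noise for each printed compound spot.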 To be noted: higher = more signal.
Experiment [2] has as its system Human papillomavirus type 1a E7 protein (residues 1-88). As to the kind of experiment: HPV1a E7 small-molecule binders, primary screen, biochemical, small-molecule microarray, residues 1-88, 635 nm (AID 1129). To be noted: small-molecule microarray binding, fluorescence 635 nm; higher = more signal.
Experiment [3] has as its target Focal adhesion kinase 1 (Homo sapiens) (UniProt Q05397). As to the kind of experiment: PTK2 protein binding on printed compound slides – biochemical, small-molecule microarray, 635/667 nm fluorescence, BSA, DTT, primary screen (AID 1130).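 Note: composite of spot emission at 667 nm and signal to noise over triplicate slides.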 The conditions noted are these: 635 nm fluorescence, higher = more signal.
Experiment [4] concerns Fibrinogen (Alexa647-labelled). As to the kind of experiment: Alexa647-fibrinogen binding to printed small molecules – biochemical, small-molecule microarray, 635/667 nm fluorescence, artefact control for SMM control-protein annotation, profiling panel (AID 1131).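 Note: z-score merges 667 nm fluorescence with per-spot signal-to-noise over triplicate slides.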 The conditions noted are these: fibrinogen-A647 binding fluorescence, higher = more signal.
Experiment [5] has as its target Follistatin (Homo sapiens) (UniProt P19883). As to the kind of experiment: FST protein binding to printed compounds – biochemical, small-molecule microarray, 635/667 nm fluorescence, primary screen (AID 1132). The conditions noted are these: 635 nm fluorescence, higher = more signal.
Experiment [6] addresses Fibroblast growth factor 2 (Homo sapiens) (UniProt P09038). As to the kind of experiment: basic fibroblast growth factor binding to printed compounds – biochemical, small-molecule microarray, 635/667 nm fluorescence, primary screen (AID 1133). To be noted: FGF2, fluorescence 635/667, higher = more signal.
Experiment [7] can be described thus: JC-1 mitochondrial potential readout, lung cancer cells – cell-based, A549, JC-1 fluorescence, basal, 24 h, 100 nL, profiling panel (AID 1138).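 Note: A549 lung adenocarcinoma cells under basal conditions with no added stimulus; test concentration not given here.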 The conditions noted are these: higher = more signal.
A further experiment relates to Lefty1. As to the kind of experiment: Lefty1 protein binding to printed compounds – biochemical, small-molecule microarray, 635/667 nm fluorescence, primary screen (AID 1139). To be noted: fluorescence 635/667, higher = more signal.
Experiment [8] has as its system wheat germ agglutinin (Triticum aestivum), Alexa647-labelled. As to the kind of experiment: Alexa647-WGA lectin binding to printed small molecules – biochemical, small-molecule microarray, 635/667 nm fluorescence, artefact control for SMM control-protein annotation, profiling panel (AID 1140).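 Note: score merges 667 nm feature emission with signal to noise over triplicate slides.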 The conditions noted are these: WGA-A647 binding, 635 nm fluorescence, higher = more signal.

The target of experiment [9] is Luciferin 4-monooxygenase (Photinus pyralis) (UniProt P08659). As to the kind of experiment: inhibition of purified Photinus pyralis luciferase – biochemical, luminescence, purified enzyme, 2006 set, primary screen (AID 1141).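 Note: cell-free assay with purified firefly luciferase at 100 ng per well in PBS; test concentration not given here.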 To be noted: purified firefly luciferase, SteadyGlo luminescence, 30 min; higher = more signal, called active from +8 up or from −8 down.
Experiment [10] relates to Wnt5a (protein binding on small-molecule microarray). As to the kind of experiment: small molecules binding Wnt5a protein – biophysical, small-molecule microarray, 635/667 nm fluorescence, primary screen (AID 1142).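 Note: fluorescence read at 667 nm with signal to noise per printed feature.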 To be noted: 635 nm fluorescence, higher = more signal.
The nature of experiment [11]: ATP-based viability of Huh7 replicon cells – cell-based, CellTiter-Glo luminescence, basal, 48 h, cytotoxicity control for HCV replication inhibitor project, primary screen (AID 1143).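 Note: Huh7 hepatoma cells carrying a hepatitis C replication reporter with no stimulus; test concentration not given here.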 The conditions noted are these: higher = more signal, called active from +8 up or from −8 down. (In antiviral work, replicon cells carry a viral genome segment that copies itself.)
The nature of experiment [12]: Pseudomonas biofilm growth suppression – PAO1 strain, BacTiter-Glo luminescence, LB-PBS, primary screen (AID 1144). To be noted: P. aeruginosa PAO1 biofilm, 12 h, higher = more signal.
Experiment [13] can be described thus: basal CRE-LacZ reporter activity in PC12 – cell-based, unstimulated, primary screen (AID 1145). To be noted: no forskolin, luminescence, 4.5 h, higher = more signal, called active from +8 up or from −8 down.
Experiment [14] can be described thus: forskolin-driven CRE-LacZ activity in PC12 – cell-based, CRE-LacZ reporter, forskolin-stimulated, primary screen (AID 1146).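 Note: PC12 cells with 6xCRE LacZ reporter stimulated by forskolin 10 µM; beta-galactosidase reporter signal reflecting CREB driven transcription.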 To be noted: luminescence, 4.5 h, higher = more signal, called active from +8 up or from −8 down.
Experiment [15] addresses Streptavidin (Streptomyces avidinii) (UniProt P22629). As to the kind of experiment: compounds binding control protein streptavidin – biophysical, small-molecule microarray, 635/667 nm fluorescence, artefact control for SMM compound annotation, primary screen (AID 1147).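 Note: signal reflects streptavidin binding to arrayed compounds as a control protein.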 The conditions noted are these: higher = more signal.
Experiment [16] is described as follows: probe aInhba binding on compound microarray – biochemical, small-molecule microarray, 635/667 nm fluorescence, primary screen (AID 1148).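 Note: score merges 667nm spot fluorescence with signal-to-noise for antibody binding to printed compounds.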 The conditions noted are these: higher = more signal.
For experiment [17], the target named is Torsin-1A (Homo sapiens) (UniProt O14656). As to the kind of experiment: TOR1A wild-type binding on microarray – cell lysate, small-molecule microarray, lysate, 635/667 nm, primary screen (AID 1149). To be noted: COS7 hTOR1A-WT lysate, 635 nm fluorescence, higher = more signal.
For experiment [18] the target is unchanged. As to the kind of experiment: torsin A mutant lysate binding on microarrays – cell lysate, small-molecule microarray, COS7 lysate, 635/667 nm fluorescence, primary screen (AID 1150).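 Note: score pools 667 nm emission and signal to noise measuring lysate protein binding.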 The conditions noted are these: COS7 hTOR1A mutant lysate, 635 nm fluorescence, higher = more signal.
The test system of experiment [19] is Sonic hedgehog protein (Shh). As to the kind of experiment: Sonic hedgehog microarray binding compounds – biochemical, small-molecule microarray, 635/667 nm fluorescence, primary screen (AID 1151).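 Note: Shh protein binding to compounds spotted on small-molecule microarray slides; score combines spot fluorescence intensity with signal-to-noise across triplicate slides.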 To be noted: 635 nm fluorescence, higher = more signal.

Structures are written as SMILES. Where “and” joins values, the source holds several entries; their conditions need not be identical. Identical values can stand only once. Calls of active or inactive are those of the source. Unless noted, the rule behind the calls is not given here.

Focal adhesion kinase 1 (Homo sapiens), sequence (Q05397 whole entry, looked up): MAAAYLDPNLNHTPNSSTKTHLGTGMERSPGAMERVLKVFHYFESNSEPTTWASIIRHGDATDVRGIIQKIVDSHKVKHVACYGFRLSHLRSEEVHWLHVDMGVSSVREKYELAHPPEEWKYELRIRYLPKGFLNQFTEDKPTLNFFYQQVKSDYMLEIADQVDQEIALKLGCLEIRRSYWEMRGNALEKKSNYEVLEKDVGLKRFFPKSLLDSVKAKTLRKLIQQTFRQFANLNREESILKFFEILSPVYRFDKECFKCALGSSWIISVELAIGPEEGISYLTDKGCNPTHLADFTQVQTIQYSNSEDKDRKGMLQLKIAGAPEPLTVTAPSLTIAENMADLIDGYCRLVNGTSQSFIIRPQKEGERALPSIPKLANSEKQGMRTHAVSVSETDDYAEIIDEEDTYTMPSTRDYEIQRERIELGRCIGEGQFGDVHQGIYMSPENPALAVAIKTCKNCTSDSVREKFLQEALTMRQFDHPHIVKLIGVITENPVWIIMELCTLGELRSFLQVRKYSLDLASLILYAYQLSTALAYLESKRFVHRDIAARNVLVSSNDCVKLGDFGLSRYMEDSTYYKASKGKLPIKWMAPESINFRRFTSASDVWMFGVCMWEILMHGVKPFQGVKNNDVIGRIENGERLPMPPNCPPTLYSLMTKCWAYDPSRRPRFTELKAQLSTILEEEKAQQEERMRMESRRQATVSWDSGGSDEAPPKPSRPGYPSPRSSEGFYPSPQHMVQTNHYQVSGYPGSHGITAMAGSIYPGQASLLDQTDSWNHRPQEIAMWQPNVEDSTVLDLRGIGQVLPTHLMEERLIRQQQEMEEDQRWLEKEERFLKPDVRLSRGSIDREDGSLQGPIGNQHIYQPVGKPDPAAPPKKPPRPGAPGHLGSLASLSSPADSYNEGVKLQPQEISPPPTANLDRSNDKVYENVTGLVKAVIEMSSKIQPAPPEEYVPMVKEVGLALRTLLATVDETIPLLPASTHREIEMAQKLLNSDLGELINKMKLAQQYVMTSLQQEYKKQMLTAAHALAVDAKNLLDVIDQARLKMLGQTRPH
Luciferin 4-monooxygenase (Photinus pyralis), sequence (P08659 whole entry, looked up): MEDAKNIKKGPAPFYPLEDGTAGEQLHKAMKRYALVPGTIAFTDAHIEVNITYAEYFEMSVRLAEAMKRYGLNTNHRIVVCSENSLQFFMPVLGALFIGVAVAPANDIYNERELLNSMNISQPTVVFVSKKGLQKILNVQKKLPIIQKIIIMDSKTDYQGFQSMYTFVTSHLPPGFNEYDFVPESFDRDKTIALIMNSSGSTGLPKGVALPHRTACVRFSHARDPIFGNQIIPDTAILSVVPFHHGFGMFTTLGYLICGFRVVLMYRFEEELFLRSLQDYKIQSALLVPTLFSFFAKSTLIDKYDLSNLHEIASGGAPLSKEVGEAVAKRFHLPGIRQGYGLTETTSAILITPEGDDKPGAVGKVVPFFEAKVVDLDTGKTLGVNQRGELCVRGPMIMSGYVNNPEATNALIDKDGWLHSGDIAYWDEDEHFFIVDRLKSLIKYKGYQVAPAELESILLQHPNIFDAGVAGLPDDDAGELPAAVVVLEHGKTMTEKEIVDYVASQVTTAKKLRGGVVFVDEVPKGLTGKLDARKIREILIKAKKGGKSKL
Follistatin (Homo sapiens), sequence (P19883 whole entry, looked up): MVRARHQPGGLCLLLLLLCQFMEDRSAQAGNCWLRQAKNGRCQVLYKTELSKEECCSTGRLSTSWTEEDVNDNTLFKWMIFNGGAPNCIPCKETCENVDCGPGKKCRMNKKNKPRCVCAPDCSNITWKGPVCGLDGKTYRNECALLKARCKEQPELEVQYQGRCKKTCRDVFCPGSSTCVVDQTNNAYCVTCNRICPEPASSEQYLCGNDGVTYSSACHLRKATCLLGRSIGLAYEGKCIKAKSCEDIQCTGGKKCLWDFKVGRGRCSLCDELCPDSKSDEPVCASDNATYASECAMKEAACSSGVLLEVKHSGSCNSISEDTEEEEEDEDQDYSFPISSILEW
Fibroblast growth factor 2 (Homo sapiens), sequence (P09038 whole entry, looked up): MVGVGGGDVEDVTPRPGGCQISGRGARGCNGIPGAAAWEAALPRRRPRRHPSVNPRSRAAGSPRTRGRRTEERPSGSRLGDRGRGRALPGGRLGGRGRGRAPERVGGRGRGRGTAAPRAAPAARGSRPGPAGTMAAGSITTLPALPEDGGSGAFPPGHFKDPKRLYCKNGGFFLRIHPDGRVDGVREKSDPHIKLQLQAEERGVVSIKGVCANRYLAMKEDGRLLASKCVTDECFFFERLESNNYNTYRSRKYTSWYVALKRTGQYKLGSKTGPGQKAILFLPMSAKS
Streptavidin (Streptomyces avidinii), sequence (P22629 whole entry, looked up): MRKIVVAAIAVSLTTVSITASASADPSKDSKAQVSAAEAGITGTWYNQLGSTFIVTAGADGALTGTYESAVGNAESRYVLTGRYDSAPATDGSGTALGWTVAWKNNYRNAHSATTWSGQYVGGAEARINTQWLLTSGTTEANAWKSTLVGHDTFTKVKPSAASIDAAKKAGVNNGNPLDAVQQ
Torsin-1A (Homo sapiens), sequence (O14656 whole entry, looked up): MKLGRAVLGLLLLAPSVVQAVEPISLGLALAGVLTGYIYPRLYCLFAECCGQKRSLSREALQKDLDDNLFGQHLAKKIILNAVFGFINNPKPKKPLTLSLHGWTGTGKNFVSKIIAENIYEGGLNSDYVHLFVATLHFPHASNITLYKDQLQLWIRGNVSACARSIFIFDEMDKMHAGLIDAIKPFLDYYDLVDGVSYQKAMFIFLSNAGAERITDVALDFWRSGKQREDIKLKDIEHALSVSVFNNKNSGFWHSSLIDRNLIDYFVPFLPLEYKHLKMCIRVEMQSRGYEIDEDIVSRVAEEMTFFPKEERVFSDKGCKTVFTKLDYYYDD

As for `C=CCN(Cc1ccccc1)C(=O)C(c1cccs1)N(C(=O)/C=C\C(=O)O)c1c(Cl)cccc1CO` (stereo not given), the composite z-score in [1] was -0.815 and -1.36; in [2] it was -0.562 and -1.54; in [3], -0.675 and -0.0599; in [4], -2.79 and -3.53; in [5] it was -1.74 and -2.71; in [6] it was -2.4 and -1.88. Moreover, the composite z-score was -1.51 and -1.93 with Lefty1; -0.482 and -1.57 in [8]; -0.835 and -0.796 in experiment [10]; -1.7 and -1.08 in experiment [15]; -0.154 and -0.176 in experiment [16]; -2.82 and -2.49 with Torsin-1A (Homo sapiens) [17]. For the same compound, the composite z-score in the experiment with Torsin-1A (Homo sapiens) [18] is 0.702 and -1.72; in experiment [19], -0.877 and -0.78. The z-score was -0.321 and -0.229 in experiment [7]; 1.02 (inactive) and 0.077 (inactive) in experiment [9]; -0.109 (inactive) and 0.446 (inactive) in experiment [11]; -1.78 (inactive) and 0.911 (inactive) in experiment [12]; -1.44 (inactive) and 0.191 (inactive) in experiment [13]; -0.418 (inactive) and -0.107 (inactive) in experiment [14].
Consider `C=CCN(CCCCC)C(=O)C(c1cccs1)N(CCOCCO)C(=O)/C=C\C(=O)O` (stereo not given), for which the composite z-score in experiment [1] is -0.635 and -0.348; in experiment [2], -1.05 and -0.826; in experiment [3], -0.759 and 0.926; in [4], -1.57 and -1.63; in [5], -2.22 and -1.47; in experiment [6], -1.77 and -1.79. Also, the composite z-score in the experiment with Lefty1 is -0.99 and -1.37; in [8], -0.539 and 0.579; in [10] it was -0.845 and -0.857; in experiment [15] it was -0.986 and -1.14; in [16], -0.312 and -0.204; in the experiment with Torsin-1A (Homo sapiens) [17] it was -2.06 and -2.03. Further, the composite z-score with Torsin-1A (Homo sapiens) [18] is -1.74 and -2.07; in [19] it was -0.556 and -0.586. For the same compound, the z-score in experiment [7] was 1.34 and 0.685; in [9], -4.23 (inactive) and -3.13 (inactive); in experiment [11] it was -0.103 (inactive) and -0.0586 (inactive); in experiment [12] it was -1 (inactive) and -1.11 (inactive); in experiment [13] it was -0.0778 (inactive) and -0.35 (inactive); in experiment [14], 0.941 (inactive) and -0.947 (inactive).
`C=CC[C@@H](O)c1ccc(O)c(F)c1`: the composite z-score was -1.52 and -0.7 in experiment [1]; -0.762 and -1.07 in [2]; -0.0427 and -0.9 in [3]; -0.755 and -1.22 in [4]; -1.12 and -0.0709 in experiment [5]; -1.42 and -0.594 in [6]. For the same compound, the composite z-score in the experiment on Lefty1 is -1.9 and -0.344; in experiment [8] it was 0.106 and -1.3; in experiment [10] it was -0.54 and -0.38; in experiment [15], -1.6 and -1.65; in [16] it was -0.327 and -0.157; with Torsin-1A (Homo sapiens) [17], -1.73 and -0.874. Besides, the composite z-score with Torsin-1A (Homo sapiens) [18] is 0.565 and -0.383; in experiment [19], -0.97 and 0.89. Besides, the z-score is -0.933 and 1.15 in experiment [7]; -0.0615 (inactive) and -1.14 (inactive) in experiment [9]; 0.504 (inactive) and -1.51 (inactive) in experiment [11]; -0.222 (inactive) in experiment [12]; -0.403 (inactive) and 0.0632 (inactive) in [13]; 0.347 (inactive) and -1.46 (inactive) in experiment [14].
Take `C=CCN(C(=O)C1N(CCOCCO)C(=O)C2C(C(=O)O)C3C=CC21O3)c1ccc(OC)cc1` (stereo not given): the composite z-score in experiment [1] is -0.576 and -1.3; in [2], -1.57 and -1.78; in experiment [3], 0.748 and -0.878; in experiment [4] it was -1.13 and -2.1; in experiment [5], -2.1 and -2.52; in experiment [6], -0.792 and -1.54. The composite z-score in the experiment with Lefty1 is -2.56 and -2.64; in experiment [8], -0.937 and -1.41; in [10], -0.571 and -0.317; in experiment [15], -1.35 and -1.27; in [16] it was -0.186 and -0.296; in the experiment with Torsin-1A (Homo sapiens) [17] it was -1.81 and -2.21. In addition, the composite z-score with Torsin-1A (Homo sapiens) [18] was -1.91 and -1.9; in experiment [19], -1.31 and -0.761. The z-score in experiment [7] was 0.154 and 0.454; in [9], -0.505 (inactive) and -0.392 (inactive); in [11] it was -0.769 (inactive) and -0.89 (inactive); in experiment [12], 0.0762 (inactive) and 0.0838 (inactive); in experiment [13], 0.329 (inactive) and 0.463 (inactive); in experiment [14], 0.373 (inactive) and -0.121 (inactive).

Values taken from PubChem BioAssay.
